This is a sample that favours compounds with a hit; in the whole collection about 3.4% have one here.
FBW7 activator: activators of human E3 ligase FBW7 | normalized activity (activation), % at 26.1 µM | AlphaScreen FBW7–phospho-cyclin E peptide binding, activator screen | AID 1259310 | 650,000 tested, 0.13% active; in the data active = normalized activity above about 1.9%;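 note: purified mutant Fbw7 with reduced substrate affinity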
TEAD-YAP inh: TEAD-YAP interaction inhibition; HEK-TIYL cells, TEAD-Gal4/YAP UAS-luciferase luminescence; AID 1259422; 640,000 tested, 1.4% active; inhibition, % at 9.12 µM; in the data active = inhibition above about 32%;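 note: 0% = median of test compound wells and 100% = reference inhibitor wells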
MITF primary: blocks human microphthalmia-associated transcription factor | O75030 | AlphaScreen MITF homodimerization, bead proximity signal | inhibition, % at 2.6 µM | 650,000 tested, 0.91% active; in the data active = inhibition above about 50%;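 note: 0% = vehicle wells with protein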
GPR151 ag: human GPR151 activation; Q8TDV0; PathHunter beta-arrestin GPR151 cells, luminescence; activation, % at 11.2 µM; 650,000 tested, 1% active; AID 1508602; in the data active = activation above about 4.9%;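 note: 0% = median of compound wells and 100% = cells with positive control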
Target sequence (Q8TDV0 whole entry, looked up): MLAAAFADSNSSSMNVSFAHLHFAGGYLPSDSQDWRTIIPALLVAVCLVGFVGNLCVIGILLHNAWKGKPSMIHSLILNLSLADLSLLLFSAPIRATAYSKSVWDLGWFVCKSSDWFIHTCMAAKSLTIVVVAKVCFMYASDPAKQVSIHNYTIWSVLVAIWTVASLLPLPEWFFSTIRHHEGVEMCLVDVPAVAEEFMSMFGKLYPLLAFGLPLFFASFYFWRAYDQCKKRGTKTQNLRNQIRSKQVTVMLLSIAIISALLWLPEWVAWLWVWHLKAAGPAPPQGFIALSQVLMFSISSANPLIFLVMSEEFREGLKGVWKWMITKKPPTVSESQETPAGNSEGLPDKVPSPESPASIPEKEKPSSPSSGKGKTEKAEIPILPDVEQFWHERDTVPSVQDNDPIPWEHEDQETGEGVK
* = called active by the depositor.

SMILES	FBW7 activator	TEAD-YAP inh	MITF primary	GPR151 ag
CC(C)(C)C1CCc2c(sc3nc(SCc4ccc(F)cc4)n(-c4ccccc4)c(=O)c23)C1 (stereo unspecified)	0	-4	2	0
Oc1c(CN2CCCCC2)cc(COCc2ccccc2)c2cccnc12	-1	74*	98*	0
CC(C)c1ccc2oc(-c3ccc(N)cc3O)nc2c1	0	87*	-3	-1
COc1ccc(C2C=C(c3ccc(Cl)cc3)Nc3ncnn32)cc1OC (stereo unspecified)	0	4	21	1
NCCNC(=O)/C(=N\O)c1ccccc1	0	15	4	0
CCC(Sc1ncnc2c1c(-c1ccccc1)cn2-c1ccc(F)cc1)C(=O)OC (stereo unspecified)	0	-29	-3	-1
Oc1ccc(CCNc2ccnc(Nc3cnccn3)n2)cc1	0	4	12	0
N#Cc1c(SCC(=O)O)nc(N2CCCCC2)c2c1CCCC2	0	5	-1	0
Cc1ccc(C2=NC(C)(C)N=C2SCC(=O)Nc2ccc3c(c2)OCCO3)cc1	3.7*	15	-10	0
C=CCN(c1ccccc1)S(=O)(=O)c1ccc(F)c(C(=O)NCC(OC)OC)c1	0	3	8	1
O=C1Cc2ccccc2C2(CCN(Cc3ccc(C(=O)c4ccccc4)cc3)CC2)N1	-1	36*	15	0
CC1CCC(C(C)C)C(OC(=O)Cn2c(-c3ccc(F)cc3)[n+](C)c3ccccc32)C1 (stereo unspecified)	0	40*	6	1
Nc1nc2cc3c(cc2cc1C(=O)Nc1ccccc1)OCO3	0	42*	6	0
O=C(Oc1cc(O)cc2c1C[C@@H](OC(=O)c1cc(O)c(O)c(O)c1)[C@@H](c1cc(O)c(O)c(O)c1)O2)c1cc(O)c(O)c(O)c1	0	-2	62*	-1
CCN(CC)c1ccc(/C=N/NC(=O)c2nnn(-c3nonc3N)c2CN(C)C)c(O)c1	0	13	-8	0
Cc1cccc(Nc2ccc([N+](=O)[O-])cc2S(N)(=O)=O)c1	0	36*	9	-2
CCS(=O)(=O)c1ncc(Cl)c(C(=O)Nc2ccccc2Br)n1	0	36*	-2	0
Fc1ccccc1-c1cnn2c(NCc3ccccn3)ccnc12	2.2*	-21	-1	0
CCN(CC)C(=O)C1CCCN(c2nc(N)c3ncn(-c4ccsc4)c3n2)C1 (stereo unspecified)	0	51*	2	0
CCCOC(=O)C1=C(C)NC(=O)NC1c1ccc(OCCC)cc1 (stereo unspecified)	0	43*	-14	-1
COc1cccc(NC(=O)Cn2c(C)cc(=O)c3ccccc32)c1	0	54*	13	0
NC(=O)c1cc(F)ccc1Nc1ccnc(Nc2ccc(N3CCOCC3)cc2)c1	0	18	17	4
O=C(NCc1ccncc1)c1ccc(OC2CCN(C3CCOCC3)CC2)cc1	0	2	-2	0
COC(=O)c1c(NC(=O)c2cccc([N+](=O)[O-])c2)sc(C(=O)Nc2ccccc2)c1C	0	-2	-5	-1
CC(C)n1cnc2c(NCc3cccc(C(F)(F)F)c3)nc(N3CCN(Cc4ccc5c(c4)OCO5)CC3)nc21	0	-4	6	0
SMILES	FBW7 activator	TEAD-YAP inh	MITF primary	GPR151 ag
C(=N\Nc1nncc(-c2ccccc2)n1)/c1ccc2c(c1)OCO2	0	1	16	-1
COCCCNC(=O)/C=C/c1ccc(C(C)(C)C)cc1	0	-13	-5	1
N#Cc1ccc(NN2C(=O)c3ccccc3C2=O)c([N+](=O)[O-])c1	0	9	0	1
COc1cccc(C(=O)Nc2ccc(N3CCN(C(=O)C(C)C)CC3)cc2)c1	0	46*	-7	1
COc1cc(CN2CCN(CC3CC=CCC3)CC2)cc(OC)c1O (stereo unspecified)	0	-2	4	2
Cc1ccc(C(=O)Nc2cccc(O)c2)cc1	0	82*	11	-9
Cc1ccc(Nc2nc(N)c3ccccc3n2)cc1Cl	0	35*	-6	-5
O=C(NC(c1ccc(Cl)cc1)c1ccc2cccnc2c1O)c1ccccc1 (stereo unspecified)	-1	75*	17	0
CC1(C)CC(=O)c2cc3c(N)c(C(=O)NC4CCCCC4)sc3nc2C1	2.4*	-2	22	0
CCN(CC)C(=O)C1CCCN(c2nc(NCCCN3CCCC3=O)c3ncn(-c4ccsc4)c3n2)C1 (stereo unspecified)	0	35*	8	1
CC1(C)c2ssc(=S)c2-c2ccccc2N1C(=O)c1ccccc1Cl	-1	-6	-1	1
CCOc1ccc(/C=C2\C(=O)NN(c3ccc(Cl)c(Cl)c3)C2=O)cc1	0	-6	-15	0
CCOc1ccc(NC(=O)CSC2=C(C#N)C(c3ccco3)C(C(N)=O)=C(C)N2)cc1 (stereo unspecified)	0	27	-6	1
O=C1OC(OC(=O)c2ccccc2)C(Nc2cccc(O)c2)=C1Cl (stereo unspecified)	2.4*	2	11	-1
O=S(=O)(c1ccc(Cl)s1)N1CCN(c2ncc(C(F)(F)F)cc2Cl)CC1	0	6	2	2
